# Assay results taken from PubChem BioAssay AID1851 (National Center for Advancing Translational Sciences (NCATS), 2009).
# Screen size: about 16,000 compounds; about 4,000 (25%) were called active. Another 26% or so got no clear call; they are omitted. These entries were drawn from the full list. A number with no mark means an inactive call. Calls follow the shape of the dose curve; as a rule, active = well fitted curve in the direction sought with a large enough effect; inconclusive = small, poorly fitted or top-dose-only effect, or effect the other way; inactive = no such curve, though single readings can be large or run the other way.
# Target: Cytochrome P450 2C9 (Homo sapiens) (UniProt P11712)
# Sequence (P11712 whole entry, looked up): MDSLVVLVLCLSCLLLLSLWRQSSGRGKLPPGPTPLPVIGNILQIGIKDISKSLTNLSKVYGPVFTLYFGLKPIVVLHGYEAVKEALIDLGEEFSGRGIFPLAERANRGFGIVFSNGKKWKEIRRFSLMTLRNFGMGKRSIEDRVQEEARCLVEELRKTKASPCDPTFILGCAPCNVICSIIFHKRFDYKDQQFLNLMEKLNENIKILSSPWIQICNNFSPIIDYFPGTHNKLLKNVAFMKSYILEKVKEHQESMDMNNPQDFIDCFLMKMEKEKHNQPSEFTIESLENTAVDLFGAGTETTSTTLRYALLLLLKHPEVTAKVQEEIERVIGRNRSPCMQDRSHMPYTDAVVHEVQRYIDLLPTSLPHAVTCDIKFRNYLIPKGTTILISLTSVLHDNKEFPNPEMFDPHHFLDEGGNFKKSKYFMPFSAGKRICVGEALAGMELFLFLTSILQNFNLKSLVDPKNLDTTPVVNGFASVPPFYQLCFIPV
# Assay: Cytochrome panel assay with activity outcomes
# Conditions: recombinant CYP, pro-luciferin dealkylation, luminescence, p450-cyp2c9; series mostly up to 57.1 µM
# % is scaled to controls: 0 for no effect and ±100 for the full control effect.
Compound,AC50,"activity, negative = inhibition"
Cc1c2c(nc3ccccc13)-c1cccc(=O)n1C2,inactive,–
Cc1sc(NC(=O)C2CCCCC2C(=O)O)c(C(N)=O)c1C (centres undefined),inactive,–
Nc1nc2ncc(CNc3ccc(C(=O)N[C@@H](CCC(=O)O)C(=O)O)cc3)nc2c(=O)[nH]1,inactive,–
CCCC[C@@H]1C[C@H]1C(NC(=O)c1ccc(-c2ccccc2)cc1)c1ccc(-c2ccccc2)cc1 (some centres undefined),inactive,–
O=C(CN1C(=O)c2ccccc2C1=O)NC1(C(=O)O)CCCC1,–,4.07% [at 11.4 µM]
Cc1c(C(=O)NN2CCN(C)CC2)cccc1[N+](=O)[O-],inactive,–
COC(=O)C1=C(C)NC(C)=C([N+](=O)[O-])[C@@H]1c1ccccc1C(F)(F)F,0.158 µM (active),–
FC(F)(F)c1ccccc1-c1nc(NCCN2CCOCC2)c2ccccc2n1,–,12.6% [at 2.29 µM]
Cc1c(NC(=O)C(Sc2ccccc2)c2ccccc2)cccc1[N+](=O)[O-] (centres undefined),0.251 µM (active),–
Cc1ccc2nc(-c3cccnc3)oc2c1,25.1 µM (active),–
CCOC(=O)N1CCC(NC(=O)CCC(=O)N2CC(C)Oc3ccc(C)cc32)CC1 (centres undefined),inactive,–
C/C=C\C1=C(CO)C(=O)C2O[C@]2(CC=C(C)C)C1=O (some centres undefined),–,9.54% [at 11.4 µM]
O=C(c1csnn1)N1CCC2(CCCN(c3ccccc3)C2)CC1,7.94 µM (active),–
O=C1C2=C(Nc3cc([N+](=O)[O-])ccc3N2)O[C@@H]1c1ccc([C@H]2OC3=C(Nc4ccc([N+](=O)[O-])cc4N3)C2=O)cc1,–,-18.7% [at 11.4 µM]
COC(=O)/C=C\CCc1coc(/C=C\CNC(=O)OC)n1,–,-17.2% [at 11.4 µM]
O=C(O)CC1(CC(=O)O)Nc2ccccc2SC1=O,–,-2.99% [at 11.4 µM]
Cc1c(C=O)c2ccccn2c1C(=O)c1ccncc1,7.94 µM (active),–
CCOC(=O)C[n+]1c(C)sc2ccc(OC)cc21,14.1 µM (active),–
COc1ccc(NC(=O)N2CC3(CCN(S(=O)(=O)c4ccccc4)CC3)C2)cc1,inactive,–
O=c1ccn([C@@H]2O[C@@H](COP(=O)(O)OP(=O)(O)O)[C@H](O)[C@@H]2O)c(=O)[nH]1,inactive,–
C/C(CCC(=O)OC[C@@H]1O[C@H](C#Cc2ccccc2)C=C[C@@H]1Oc1ccc(C)cc1)=N/O[C@@H](C)CN1CCCCc2nc(C)c(C)cc21,–,-2.52% [at 11.4 µM]
COc1ccc(CCNC(=O)CC(NS(=O)(=O)c2ccc(NC(C)=O)cc2)C(C)C)cc1OC (centres undefined),2.51 µM (active),–
CN(C)c1ncnc2c1ncn2CCn1cnc2c(N(C)C)ncnc21,–,-7.75% [at 11.4 µM]
Cc1noc(C)c1-c1cc(NC2CC2)ncn1,–,-1.99% [at 2.29 µM]

Compound,AC50,"activity, negative = inhibition"
CO[C@@H]1COC(=O)C/C=C\[C@@H](C)[C@@H]2C=C[C@H](O)[C@@H](COC(=O)CCC[C@H]1C)O2,–,-8.54% [at 11.4 µM]
O=C(O)c1nn(-c2ccccc2-c2n[nH]c(=O)[nH]c2=O)c(=O)[nH]c1=O,–,-7.45% [at 11.4 µM]
CCOc1ccc(C(=O)CN2CCN(S(=O)(=O)c3ccc(F)cc3)CC2)cc1,inactive,–
O=[N+]([O-])c1cc(/C=N/O)ccc1SCc1ccccc1,inactive,–
N[C@H](C(=O)O)c1cccc(O)c1,inactive,–
CC/C(=N/Nc1ccccc1)c1cnnc(SC)n1,0.891 µM (active),–
COc1cc(/C=C\c2ccc(OC)cc2OC)cc(OC)c1,inactive,–
CCN1C(=O)[C@H]2[C@H]3[C@H](O)[C@H](O)C/C(=N/O[C@@H](C)c4cn([C@H]5COC[C@H]5O)nn4)[C@@H]3CC[C@@H]2C1=O,–,9.59% [at 11.4 µM]
COc1ccc(-c2nc3cnc(OC)nc3n(C)c2=O)cc1,inactive,–
N[C@H](C(=O)O)[C@@H](O)c1cnc[nH]1,–,20.3% [at 11.4 µM]
COCCn1nc2cc(C(=O)NCc3cc(C(F)(F)F)cc(C(F)(F)F)c3)ccc2c1OC,inactive,–
CCCCOC(=O)c1cc2c(cn1)[nH]c1ccccc12,7.94 µM (active),–
CC(=O)Nc1cc(C(F)(F)F)ccc1Oc1cccc(Br)c1,3.98 µM (active),–
COc1ccc([N+](=O)[O-])cc1COc1ccc2c(-c3ccccc3)cc(=O)oc2c1,7.08 µM (active),–
CC1=NN(c2ccccc2)C(=O)C1,inactive,–
CN1CCN(c2cc(-c3ccccc3C(F)(F)F)ncn2)CC1,–,4.29% [at 2.29 µM]
Cc1ccc2nc(N3CCN(S(=O)(=O)c4ccc5c(c4)OCCO5)CC3)c(C#N)cc2c1,2.82 µM (active),–
CCN(CC)CCNC(=O)c1cc(S(C)(=O)=O)ccc1OC,inactive,–
COc1ccc(O[C@H]2C=C[C@@H](c3ccccc3)O[C@H]2COC(=O)CC/C(C)=N\OC[C@@H](O)[C@H]2O[C@H]3OC(C)(C)O[C@H]3[C@@H]2O)cc1,1.58 µM (active),–
CON(c1nc(N(C)C)nc(N(C)C)n1)S(=O)(=O)c1ccccc1Cl,11.2 µM (active),–
CCCNC(=O)OC[C@H]1O[C@@H](CCO/N=C\[C@@H](NS(=O)(=O)c2ccc(C)cc2)[C@H](C)/C=C\CC(=O)OC)C=C[C@@H]1Oc1ccc(OC)cc1,3.98 µM (active),–
O=C(Nc1cccc(F)c1)N1CCCC2(CCN(C(=O)c3ccncc3)CC2)C1,0.0794 µM (active),–
O=C(c1csnn1)N1CCC2(CC1)CN(c1ccccc1)C2,inactive,–
COc1c(O[C@H]2O[C@@H](CO)[C@@H](O)[C@@H](O)[C@@H]2O)cc2c(c1OC)-c1ccc(SC)c(=O)cc1[C@H](NC(C)=O)CC2,inactive,–

Compound,AC50,"activity, negative = inhibition"
CCOC(=O)c1cnc(-c2ccccc2)nc1Oc1ccc(Cl)cc1,inactive,–
COCCSc1nnc(NC(=O)C(C)(C)C)s1,inactive,–
Cc1cnc(C(=O)OCC(=O)NC(C)C)cn1,inactive,–
C/C(=C\C(=O)c1ccc(Br)cc1)NCc1ccc2c(c1)OCO2,11.2 µM (active),–
Cc1c(NC(=O)CSc2nnnn2C)c(=O)n(-c2ccccc2)n1C,inactive,–
CN1CCc2c(sc3c2c(=O)n(-c2ccccc2)c2nncn32)C1,inactive,–
c1ccc(-c2ccc(N3CCCC4(CCNCC4)C3)cc2)cc1,25.1 µM (active),–
COc1ccc2nc3oc(C(=O)NCc4cccs4)cc3cc2c1,inactive,–
Cc1sc2ncn(CC(=O)NCCCC(=O)N3CCN(c4ncccn4)CC3)c(=O)c2c1C,11.2 µM (active),–
CCC/C=C(\CCC)C(NC(=O)Cc1ccccc1)c1ccc(C(=O)OC)cc1 (centres undefined),10 µM (active),–
C[N+](C)(C)CCCSc1nc2ccccc2[nH]1,–,3.61% [at 11.4 µM]
O=C(c1ccco1)N1CCC[C@@]2(CCN(Cc3ccccc3)C2)C1,inactive,–
COC(=O)c1cc(=O)[nH]c(=O)[nH]1,–,3.6% [at 11.4 µM]
CC(=O)N1CCC2(CC1)CN(c1ccccc1)C2,inactive,–
COc1ccc(N2C(=O)c3ccccc3NC2c2ccc(OC)c(CSc3ccccn3)c2)cc1 (centres undefined),1.12 µM (active),–
COc1ccc(Oc2nc3ccccc3nc2C(F)(F)F)cc1,7.94 µM (active),–
CCN1CCN(CC(=O)N2c3ccccc3CC2C)CC1 (centres undefined),inactive,–
CN(C)CC/C=C1\c2ccccc2CSc2ccccc21,inactive,–
COC(=O)[C@@]1(Cc2ccccc2)[C@H]2c3cc(C(=O)N(C)C)n(Cc4ccsc4Br)c3C[C@H]2CN1C(=O)c1ccccc1,3.98 µM (active),–
CCOC(=O)[C@]1(CC(=O)O)CCCC1=O,–,-6.54% [at 11.4 µM]
N#Cc1cccc(-c2nc3cnc(N4CCOCC4)nc3n(C3CC3)c2=O)c1,inactive,–
COC(=O)[C@H]1C[C@@H]1[C@H](NC(=O)c1cccnc1)c1ccccc1,inactive,–
CC(C)NC(=O)N1CC2(CCN(C(=O)c3ccncc3)CC2)C1,inactive,–
O=c1c(-c2cccs2)nc2cnc(Oc3cccc(Cl)c3)nc2n1C[C@H]1CCCO1,3.16 µM (active),–

Compound,AC50,"activity, negative = inhibition"
COc1cccc(Nc2ncc3nc(-c4ccc(F)cc4)c(=O)n(C)c3n2)c1,inactive,–
CC=C(/C(=C/C)c1ccc(O)cc1)c1ccc(O)cc1,0.794 µM (active),–
N#CCCn1c(=O)c(-c2cccs2)nc2cnc(Nc3ccccc3)nc21,inactive,–
CC1=C/C(=C(/c2ccc(O)c(C)c2)c2ccccc2C(=O)O)C=CC1=O,0.01 µM (active),–
COc1cc2nc(SCc3ccc(Cl)cc3Cl)n(Cc3cccs3)c(=N)c2cc1OC,2.51 µM (active),–
Oc1cc2c(c(Cl)c1O)CCNC[C@H]2c1ccccc1,inactive,–
Cc1cc2cc(C)c3nnc(SCC(=O)NCc4ccc5c(c4)OCO5)n3c2cc1C,inactive,–
CN(C)CCC=C1c2ccccc2C=Cc2ccccc21,inactive,–
CNC[C@H](O)[C@H](O)[C@H](O)[C@H](O)CO,–,-13.8% [at 25.6 µM]
C=C(CC1([C@@H](NP(=O)(c2ccccc2)c2ccccc2)[C@H]2C[C@@H]2CCCC)CC1)c1ccccc1,10 µM (active),–
Cc1cc(OC(=O)c2ccccc2Cl)cc(=O)n1C,10 µM (active),–
O=C(NCc1ccc2c(c1)OCO2)C1CC(=O)N(C2CCCC2)C1 (centres undefined),inactive,–
COc1ccccc1CN1CCCC2(CCN(C(=O)c3cccn3C)CC2)C1,inactive,–
CN(C)Cc1ccccc1-c1nc(NCc2ccccc2)c2ccccc2n1,–,-6.5% [at 2.29 µM]
CN(C)S(=O)(=O)Oc1ccsc1C(=O)Nc1cccc(Cl)c1,8.91 µM (active),–
CCCC(=O)NNC(=O)Nc1ccccc1,inactive,–
O=C(CN1CCN(c2ccc(Cl)cc2)CC1)Nc1ccc(F)c(F)c1,3.55 µM (active),–
CC(=O)[C@H]([C@@H](c1ccccc1)N1CCOCC1)N1CCOCC1,–,-15.9% [at 11.4 µM]
N#Cc1nc(-c2ccc(OCc3ccccc3)cc2)oc1NCCN1CCOCC1,7.94 µM (active),–
CC(=O)NNC(=O)CCC(=O)Nc1ccccc1,inactive,–
N=C(C[C@@H](O)COc1ccccc1-c1ccccc1)N1CCCCC1,inactive,–
COC(=O)Cn1c(CN(Cc2ccccc2)Cc2ccccc2)nc2c1c(=O)[nH]c(=O)n2C,14.1 µM (active),–
